# Screening data as filed in PubChem.
# The list is not random: actives were taken first. Their share in the collection is about 22%.
# CYP2C9 inhib = human CYP2C9 inhibition; P11712; CYP2C9 Supersomes, luciferin-H conversion, luminescence; inhibition, % at 5 µM; actives 20% (n = 96,000);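 active means blocking of liver enzyme CYP2C9 beyond about 50% at 5 µM, limit read from the data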
# Target sequence (P11712 whole entry, looked up): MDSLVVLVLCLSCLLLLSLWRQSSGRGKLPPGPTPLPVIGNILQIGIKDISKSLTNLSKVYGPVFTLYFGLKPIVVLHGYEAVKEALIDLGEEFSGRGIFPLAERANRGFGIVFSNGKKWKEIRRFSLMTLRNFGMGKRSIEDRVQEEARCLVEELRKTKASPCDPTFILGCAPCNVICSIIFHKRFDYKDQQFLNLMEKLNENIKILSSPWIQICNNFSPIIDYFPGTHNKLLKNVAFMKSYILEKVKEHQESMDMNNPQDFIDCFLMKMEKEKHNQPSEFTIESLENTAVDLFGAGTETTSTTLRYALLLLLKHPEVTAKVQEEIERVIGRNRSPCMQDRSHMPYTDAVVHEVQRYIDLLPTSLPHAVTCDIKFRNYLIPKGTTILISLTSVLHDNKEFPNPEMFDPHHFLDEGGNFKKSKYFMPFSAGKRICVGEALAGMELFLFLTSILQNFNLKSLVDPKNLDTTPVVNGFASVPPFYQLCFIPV
# CYP2C19 inhib = human CYP2C19 inhibition; P33261; CYP2C19 Supersomes, luciferin-H EGE luminescence, 30 min; inhibition, % at 5 µM; actives 21% (n = 96,000); AID 778;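 active means CYP2C19 inhibition above a set limit at 5 µM in the primary screen, cut at about 50% in these data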;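 further: plate controls were negative control wells for no effect and 2.5 mM tranylcypromine positive control for full effect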
# Measles CPE = protection of cells from measles virus | actives 1.5% (n = 140,000) | protection (pct of control), % at 4 µM | AID 841 | Measles virus-infected cells, CPE protection, absorbance; in the data active means protection mostly above about 24%, no sharp cut-off; inactive means mostly below about 26%
# CYP2C19 activ = activators of human cytochrome P450 2C19 | 96,000 tested, under 10 active | recombinant CYP2C19, luciferin-H EGE luminescence; hits give high values; 0 = fully inhibited enzyme, 1 = untreated enzyme | P33261 | AID 1025 | activation factor at 5 µM;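 active means activation factor of at least 2 at 5 µM in the primary screen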;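 further: 0 = wells with 2.5 mM tranylcypromine and 1 = vehicle-only wells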
# CYP2C9 activ = activators of human CYP2C9; P11712; recombinant CYP2C9, luciferin-H conversion, luminescence; hits give high values; factor 1 = untreated enzyme, 0 = blocked; activation factor at 5 µM; actives 1.4% (n = 96,000);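 active means activation factor of 2 or more for CYP2C9 at a 5 µM dose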;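 further: 0 = sulfaphenazole-blocked wells and 1 = vehicle-only wells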
# * marks the source's active call; other numbers are inactive results; . = not tested or not shown.
SMILES,CYP2C9 inhib,CYP2C19 inhib,Measles CPE,CYP2C19 activ,CYP2C9 activ
O=C(NCC(c1cccs1)N1CCOCC1)c1ccc(Cl)s1 (centres undefined),53.6*,72.2*,4.8,0.3,0.5
COc1ccccc1Nc1nnc(SCC(=O)N2CCCC2=O)s1,-167.2,56.8*,15.9,0.4,2.7*
COC1(OC)C(/C=C/c2ccc(Cl)cc2)C(C#N)(C#N)C1(OC)OC (centres undefined),.,.,4.7,.,.
O=C(c1ccccc1)c1c(O)nc(-c2ccccc2)n(-c2ccccc2)c1=O,.,.,4.0,.,.
CCOC(=O)C1=C(C)NC(=O)NC1C (centres undefined),-5.2,-5.1,21.4,1.1,1.1
COc1ccc(CCNC(C)=O)cc1,-10.9,-4.8,14.2,1,1.1
O=C1c2ccccc2C(=O)C1c1nccc2ccccc12,57.7*,45.2,10.8,0.5,0.4
O=c1n(S(=O)(=O)c2cccc3cccnc23)c2ccccc2n1S(=O)(=O)c1cccc2cccnc12,48.0,17.4,8.4,0.8,0.5
Cc1ccc(N(C(=O)Cn2nnc(-c3ccccc3)n2)C(C(=O)NC2CCCCC2)c2ccccn2)cc1C (centres undefined),.,.,3.9,.,.
CC(=O)c1c(C(C)=O)c(C)n(NC(=O)c2cccnc2)c1C,6.8,-2.6,9.2,1,0.9
CCn1c(SCc2ccc(F)cc2)nnc1-c1nn(-c2ccccc2)ccc1=O,-21.4,-9.3,54.6*,1.1,1.2
COc1ccc(OC)c(NS(=O)(=O)c2ccc(NC(=O)c3ccc(NS(C)(=O)=O)cc3)cc2)c1,.,.,17.4,.,.
CCOC(=O)c1[nH]nc(-c2c(O)cc(C)cc2O)c1-c1csc(C)n1,11.3,22.8,22.6,0.8,0.9
O=C(CCCn1c(SCC(=O)c2ccc(Cl)cc2)nc2ccccc2c1=O)NCc1ccco1,54.5*,18.8,4.6,0.8,0.5
Cc1ccc(NCCC(=O)c2cccc([N+](=O)[O-])c2)c(C)c1,37.6,75.4*,5.3,0.2,0.6
O=S(=O)(NCc1ccccc1)c1ccc(S(=O)(=O)N(Cc2ccccn2)Cc2ccco2)cc1,12.8,5.9,4.3,0.9,0.9
CN(C)CCNC(=O)/C=N/O,.,.,18.2,.,.
COC(=O)c1ccc2c(=O)n(CC3CCCO3)c(SCC(=O)Nc3ccccc3Cl)nc2c1 (centres undefined),49.1,36.9,3.7,0.6,0.5
O=C(Nc1ccccc1N1CCN(C(=O)c2ccc(Cl)cc2)CC1)c1ccc(Br)cc1,81.8*,65.5*,4.0,0.3,0.2
COc1ccc(S(=O)(=O)N(C)CC(=O)NCc2cccnc2)cc1OC,-17.0,11.8,15.8,0.9,1.2
COc1ccc(C2OC(=O)CC2C(=O)N2CCN(c3cc(Cl)ccc3C)CC2)cc1OC (centres undefined),85.0*,72.6*,23.4,0.3,0.2
COC(=O)Nc1ccc(OCc2ccccc2)cc1,19.5,46.2,18.5,0.5,0.8
Cc1ccnc(NC(NC(=O)C(C)C)(C(F)(F)F)C(F)(F)F)c1,.,.,11.4,.,.
O=C(C(Cc1ccc(Cl)cc1)NS(=O)(=O)c1ccccc1)N1CC[C@@]2(O)CCCC[C@H]2C1 (some centres undefined),87.8*,69.5*,3.5,0.3,0.1
Cc1nc(SCC(=O)c2ccc(Cl)cc2)c([N+](=O)[O-])[nH]1,47.8,53.4*,7.3,0.5,0.5
SMILES,CYP2C9 inhib,CYP2C19 inhib,Measles CPE,CYP2C19 activ,CYP2C9 activ
O=C1Nc2ccccc2OC1CC(=O)N1CCN(c2cccc(C(F)(F)F)c2)CC1 (centres undefined),71.5*,27.9,8.9,0.7,0.3
O=C(c1cccc(Cl)c1)N1CCCC(c2ccc(Cl)cc2)=N1,48.1,61.7*,5.6,0.4,0.5
CC(=O)Nc1sc(C)c(C)c1C(=O)OCC(=O)N(CC(C)C)C1CCS(=O)(=O)C1 (centres undefined),.,.,7.4,.,.
CN=C1SC(CC(=O)Nc2ccccc2F)C(=O)N1C (centres undefined),-28.4,-4.8,3.3,1,1.3
COc1ccc(-c2csc(Cc3nnc(N4CCOCC4)n3-c3ccccc3)n2)cc1,12.2,-17.6,15.6,1.2,0.9
O=C(CSc1nnc2scc(-c3ccccc3)n12)N1CCCc2ccccc21,36.3,60.9*,12.1,0.4,0.6
CCOC(=O)C1=C(C)NC(=O)NC1/C(C)=C/c1ccccc1 (centres undefined),68.9*,77.9*,2.9,0.2,0.3
CCc1nc(SCC(=O)NCc2ccco2)c2c3c(sc2n1)CCCC3,85.7*,63.2*,11.2,0.4,0.1
N#CCCCSc1nnc(-c2ccc(Cl)cc2)n1-c1ccccc1,50.5*,34.0,3.8,0.7,0.5
CCC(CC)C(=O)Nc1c2c(nn1-c1ccc(OC)cc1)CS(=O)(=O)C2,54.6*,1.9,2.5,1,0.5
O=C(c1noc2c1CCCC2)N1CCN(Cc2ccccc2)CC1,4.1,97.0*,9.8,0,1
N=c1oc2ccccc2cc1-c1nc2ccccc2c(=O)[nH]1,18.6,27.3,9.6,0.7,0.8
COc1ccc(CNC(=O)CCCc2ccccc2)cc1,.,.,31.2*,.,.
c1ccc(Cc2nn3c(COc4ccccc4)nnc3s2)cc1,32.4,66.2*,4.0,0.3,0.7
O=C(CCN1C(=O)C2C3C=CC(C3)C2C1=O)NCc1cccnc1 (centres undefined),-8.3,98.1*,22.2,0,1.1
CN(C)c1ccc(C(=O)OCC(=O)NC2CCCCC2)cc1,12.9,88.1*,18.5,0.1,0.9
Cc1ccc(C2C(C#N)=C(N)Oc3c2sc2ccccc32)o1 (centres undefined),81.1*,62.8*,14.3,0.4,0.2
COc1ccc(-c2noc(CCN3C(=O)c4ccccc4C3=O)n2)cc1OC,12.1,22.2,8.3,0.8,0.9
COC(=O)CCCCCc1ccc(C(C)=O)s1,23.2,48.5,7.4,0.5,0.8
Cc1cccc(N/C=C/C(=C(C#N)C#N)N(C)C)c1,87.4*,76.1*,21.4,0.2,0.1
O=C(Nc1c2c(nc3ccccc13)CCCC2)c1cccc([N+](=O)[O-])c1,.,.,2.3,.,.
CCCCCNC(=O)Cc1cc(=O)[nH]c(=O)[nH]1,2.4,16.7,2.8,0.8,1
Cc1ccc(N2CC(C(=O)NCC3CCCO3)CC2=O)cc1Cl (centres undefined),-161.5,2.1,15.9,1,2.6*
CN1C(=O)c2oc3ccccc3c(=O)c2C1c1ccncc1 (centres undefined),32.0,38.9,.,0.6,0.7
O=C(N/N=C\c1ccc(Cl)cc1Cl)c1sccc1-n1cccc1,50.6*,32.9,8.8,0.7,0.5
SMILES,CYP2C9 inhib,CYP2C19 inhib,Measles CPE,CYP2C19 activ,CYP2C9 activ
CC(=O)Nc1ccc(N2S(=O)(=O)c3ccccc3S2(=O)=O)cc1,-132.8,10.7,21.9,0.9,2.3*
COc1ccc(/C=C/C(=O)Nc2sc3c(c2C(=O)NCc2cccnc2)CCCC3)cc1,97.2*,74.6*,6.7,0.3,0
Cc1occc1-c1nnc(SCC(=O)Nc2ccccc2)n1CCc1ccccc1,84.7*,92.0*,19.7,0.1,0.2
CCOC(=O)c1ccc(NC(=O)CSc2n[nH]c(-c3ccncc3)n2)cc1,96.4*,47.9,4.5,0.5,0
O=C1CCCc2nn(-c3ccccc3)c(-c3ccncc3)c21,17.5,6.8,22.3,0.9,0.8
CC1CCOC2(O1)C(=O)N(CN1CCN(c3ccccc3F)CC1)c1ccccc12 (centres undefined),-16.1,0.0,2.0,1,1.2
CCCCN(CC)CCNC(=O)CN1C(=O)COc2ccc(S(=O)(=O)N3CCCC3)cc21,.,.,7.4,.,.
